HT1080-NT tox: qHTS for induction of synthetic lethality in tumor cells producing 2HG: qHTS for the HT-1080-NT fibrosarcoma cell line; HT-1080-NT fibrosarcoma viability, CellTiter-Glo ATP luminescence, 48 h; Potency, µM (highest dose often 46.1 µM), for inactives: top-dose activity, negative = less viability, most hits filed as cytotoxic; actives 1.6% (n = 360,000); AID 686970, 2013;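 further: NT is the 2HG producing partner of a matched IDH1 knockdown line; potency means the concentration at half of the fitted maximal effect; 0% = DMSO-treated cells and -100% = media-only wells without cells; nearly all actives have a fitted effect of over 55% in size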
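A 48-hour cytotoxicity screen used HT-1080-NT cells plated 2 hours before compound delivery. ATP-based CellTiter-Glo luminescence measured viability, normalized to DMSO and no-cell controls.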
Giardia killer: Small Molecules that selectively kill Giardia lamblia: qHTS; Giardia lamblia trophozoite viability; activity change, % at 7.66 µM, hits read low; actives 0.15% (n = 340,000); in the data active means activity change below about -80%; inconclusive means between about -30% and that limit;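 further: parasites exposed to compound for two days anaerobically before the ATP read; on the % scale 0 is the no-effect control and ±100 the full control effect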
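Killing of trophozoites was scored by loss of ATP luminescence after a 48 hrs anaerobic exposure to compounds at 37 deg C, using 100 cells per well.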
TGFb inhibitor: qHTS for Inhibitors of TGF-b; HepG2 CAGA-GFP TGF-b/SMAD3 reporter, GFP fluorescence, 18 h; TGF-beta stimulated, 500 pg/mL final; Potency, µM (doses to about 46.1 µM), without a hit: at the top dose activity, negative = inhibition, actives largely listed as inhibitors; actives 1.2% (n = 410,000); AID 588855, 2011; further: potency means the concentration at half of the fitted maximal effect; on the % scale 0 is the no-effect control and ±100 the full control effect; nearly all actives have a fitted effect of over 65% in size
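Using HEPG2 CAGA-GFP reporter cells at 1000 cells/well, we pinned test compounds, stimulated with recombinant TGF-beta (500 pg/mL final) and measured total well GFP after 18 h.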
IL1B secr inh: qHTS for Inhibitors of Inflammasome Signaling: IL-1-beta AlphaLISA Primary Screen; THP-1 LPS/ATP IL-1B secretion, AlphaLISA, 16 h; stronger effect = lower value; activity change, % at 57.5 µM; actives 4.7% (n = 360,000); in the data active means activity change below about -50%; inconclusive means mostly about -30% to -49%; further: on the % scale 0 is the no-effect control and ±100 the full control effect
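Secreted IL-1B measured by AlphaLISA bead assay after 16 h compound exposure of THP-1 cells; compounds (final up to 57.5 uM) added 1 h before LPS (250 ng/mL) and ATP (1.25 mM) stimulation; lower signal means less secretion.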
HepG2 tox-1: qHTS for Inhibitors of TGF-b: Cytotox Counterscreen. HepG2 CAGA-GFP viability, ATP luminescence, 18 h. Potency, µM (highest dose often 46.1 µM), without a hit: top-dose activity change, negative = cytotoxicity, most hits filed as cytotoxic. actives 0.76% (n = 410,000); further: potency means the concentration at half of the fitted maximal effect
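HepG2 CAGA-GFP cells (1000/well, DMEM with 1% FBS) received compound, then TGF-beta at 500 pg/mL final, and were incubated 18 hours at 37 degrees C. Viability was read by CellTiter-Glo luminescence. Media-only wells were set as complete cell-killing and DMSO as no toxicity.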
HT1080 IDH1KD tx: qHTS for induction of synthetic lethality in tumor cells producing 2HG: qHTS for the HT-1080-IDH1KD cell line; HT-1080 IDH1 knockdown viability, ATP luminescence, 48 h; Potency, µM (top dose mostly 46.1 µM), without a hit: at the highest dose activity, negative = toxicity, actives largely listed as cytotoxic; actives 2% (n = 360,000); AID 686971, 2013;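 further: potency means the concentration at half of the fitted maximal effect; 0% = DMSO wells and -100% = cell-free medium wells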
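CellTiter-Glo luminescence after 48 h compound exposure at 37 degrees C of IDH1-knockdown HT-1080 cells in 5% FBS RPMI. %Activity scaled between DMSO wells and cell-free media wells, with curves fitted and assigned curve classes.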
TGFb CAGA inh: qHTS for Inhibitors of TGF-b: Confirmation of Cherry Picks; shares compounds with TGFb inhibitor; HepG2 CAGA-GFP TGF-b reporter, GFP fluorescence, 18 h; cells stimulated with TGF-beta, 500 pg/mL; Potency, µM (series often up to 46.1 µM), for inactives: top-dose activity, negative = inhibition, hits mostly inhibitors; actives 63% (n = 1,600); AID 720534, 2013; further: potency means the concentration at half of the fitted maximal effect; on the % scale 0 is the no-effect control and ±100 the full control effect; nearly all actives have a fitted effect of over 65% in size
HepG2 tox-2: qHTS for Inhibitors of TGF-b: Cytotox Counterscreen for Cherry Picks | actives 27% (n = 1,600) | Potency, µM (doses to about 46.1 µM), without a hit: top-dose activity, negative = cytotoxicity, most hits filed as inhibitors | AID 720535, 2013 | shares compounds with TGFb inhibitor | HepG2 CAGA-GFP viability, ATP luminescence, 18 h; cells stimulated with TGF-beta, 500 pg/mL; further: potency means the concentration at half of the fitted maximal effect; on the % scale 0 is the no-effect control and ±100 the full control effect; nearly all actives have a fitted effect of over 70% in size
TGFb CCL64 inh: qHTS for Inhibitors of TGF-b: CCL64 Cells Orthogonal Assay for Cherry Picks | Potency, µM (doses to about 46.1 µM), for inactives: at the top dose activity, negative = inhibition, most hits filed as inhibitors | actives 41% (n = 1,600) | shares compounds with TGFb inhibitor | CCL64 CAGA-GFP reporter, TGF-b stimulated, GFP fluorescence, 18 h; further: potency means the concentration at half of the fitted maximal effect; nearly all actives have a fitted effect of over 65% in size
TGFb COP inh: qHTS for Inhibitors of TGF-b: Hit Validation in HepG2 Cells using COP promoter; shares compounds with TGFb inhibitor; HepG2 COP-GFP TGF-b reporter, GFP fluorescence, 18 h; cells stimulated by added recombinant TGF-beta; Potency, µM (series often up to 46.1 µM), without a hit: top-dose activity, negative = inhibition, actives largely listed as inhibitors; actives 3% (n = 1,600); further: potency means the concentration at half of the fitted maximal effect; nearly all actives have a fitted effect of over 70% in size
The depositor's hits bear a star; ? = inconclusive; nt = no result shown. In the library only some 6.5% were active in any assay of this set; here they are far more common. Unless noted, the call rests on the fitted dose curve; in most records, active means well fitted curve in the direction sought with a large enough effect; inconclusive means small, poorly fitted or top-dose-only effect, or another doubt; inactive means no such curve, though single readings can be large; an effect the other way counts as inactive or inconclusive.

SMILES | HT1080-NT tox | Giardia killer | TGFb inhibitor | IL1B secr inh | HepG2 tox-1 | HT1080 IDH1KD tx | TGFb CAGA inh | HepG2 tox-2 | TGFb CCL64 inh | TGFb COP inh
Cc1ccccc1CN(CC(=O)Nc1cccc([N+](=O)[O-])c1)S(=O)(=O)c1ccc(Cl)cc1 | ? | -16.2 | 11.2µM* | ? | -28.4% | -21.9% | 10.3µM* | ? | 2.31µM* | 70.5%
CCc1noc(C)c1C(=O)Nc1nc(-c2ccc(Cl)cc2Cl)cs1 | 2.1% | -11.6 | 11.2µM* | ? | -5.0% | 0.1% | 14.6µM* | 14.6µM* | ? | 46.0%
NC(=O)c1sc(-c2ccsc2)cc1NS(=O)(=O)c1ccc(C(F)(F)F)cc1 | -26.2% | -13.5 | ? | nt | -23.6% | -29.7% | 23.1µM* | ? | ? | 73.8%
Cc1ccc(NCCCn2cnc3c(OCc4ccccc4)ncnc32)cc1C | -20.6% | -11.9 | 17.8µM* | -4.0 | -24.5% | -27.3% | 6.51µM* | ? | ? | 66.6%
CC(C)=CCNc1ncnc2c1c(C#N)cn2C1OC(CO)C(O)C1O (stereo unspecified) | -5.2% | 27.2 | 3.98µM* | 3.8 | -25.6% | -15.8% | 0.731µM* | ? | 13.0% | 22.3%
COC(=O)CC(=O)CSc1nc2cc(C(=O)NC(C)C)ccc2c(=O)n1CCc1ccccc1 | nt | nt | -25.7% | nt | -5.4% | nt | nt | nt | nt | nt
O=C(NCc1nnc(SCc2ccc(F)cc2)n1-c1ccc(F)cc1)C12CC3CC(CC(C3)C1)C2 | ? | -2.6 | 15.8µM* | ? | -0.1% | ? | ? | ? | ? | 47.0%
CCOC(=O)C1=CCN(S(=O)(=O)c2ccccc2F)C1c1cccc(Cl)c1 (stereo unspecified) | -3.1% | nt | 11.2µM* | 52.8 | -17.8% | -1.1% | ? | 2.5% | ? | -0.6%
O=S(=O)(Nc1cccc2ncccc12)c1cccs1 | -8.5% | -11.0 | 6.31µM* | -63.7* | -41.2% | ? | 14.6µM* | ? | 6.51µM* | 39.6%
Cc1nnc(N/N=C/c2ccc([N+](=O)[O-])cc2)n1N | 9.4% | -11.6 | 9.6% | 39.9 | -8.2% | -0.3% | nt | nt | nt | nt
O=S(=O)(NCc1csc(-c2cccs2)n1)c1ccc(Cl)cc1 | -0.5% | -7.3 | ? | 12.3 | -24.4% | 1.9% | nt | nt | nt | nt
O=C(c1cc(-c2ccc(Cl)cc2)on1)N1CCOCC1 | 17.9% | -22.0 | 2.3% | -7.6 | -49.0% | 8.2% | nt | nt | nt | nt
CN(C)c1ncnc2c1ccn2C1OC(CO)C(O)C1O (stereo unspecified) | 4.11µM* | 10.0 | 0.224µM* | -29.4 | 0.126µM* | 2.59µM* | 0.231µM* | 1.3µM* | 6.51µM* | 25.0%
COC(=O)c1[nH]c2c(c1C)C(=O)CC(c1ccccc1)C2 (stereo unspecified) | 0.447µM* | 6.2 | ? | 45.0 | 1.2% | ? | ? | 0.4% | ? | -12.3%
Cc1cc(F)ccc1S(=O)(=O)Nc1ccccc1C(=O)Nc1ccc2[nH]c(=O)[nH]c2c1 | 1.4% | -2.2 | 9.9% | 1.0 | 15.9% | -1.7% | nt | nt | nt | nt
Cc1ccc(C)c(N2CCN(S(=O)(=O)c3cn(C)c(C)n3)CC2)c1 | nt | nt | 6.4% | nt | -24.3% | nt | nt | nt | nt | nt
Cc1cc(C)cc(OCC(=O)Nc2ccc(Cl)c(-c3nc4ncccc4o3)c2)c1 | nt | nt | ? | nt | -21.6% | nt | nt | nt | nt | nt
CCCCCN(C(=O)CCC(=O)OCC(=O)N(C)c1ccccc1)c1c(N)n(CCCC)c(=O)[nH]c1=O | -3.2% | -1.5 | -4.5% | -4.8 | -12.4% | -10.3% | nt | nt | nt | nt
Cc1cc(C)c(CN2CCN(C(=O)Cn3cnc4c(OCc5ccccc5)ncnc43)CC2)c(C)c1 | ? | -3.8 | 12.6µM* | -22.5 | -22.6% | ? | 3.66µM* | ? | ? | 39.3%
O=S(=O)(NC1Cc2ccccc2C1)c1ccccc1 | -0.9% | -15.6 | 0.0% | -20.4 | 1.9% | -0.4% | nt | nt | nt | nt
Cc1ccccc1CCNC(=O)c1ccc(Cl)c(S(=O)(=O)N2CC(C)OC(C)C2)c1 (stereo unspecified) | 1.6% | -2.0 | 10µM* | -8.2 | 4.0% | -21.6% | 16.4µM* | ? | ? | 3.3%
CC(C)(C)OC(=O)[C@H](Cc1ccccc1)NC(=O)c1[nH]cnc1C(=O)Nc1cccc(Cl)c1 | ? | -9.3 | 10µM* | -51.4* | -54.7% | ? | 20.6µM* | 18.4µM* | ? | 30.1%
Cc1oc2c(c1C(=O)N1CCC(C)CC1)C(=O)c1ccccc1C2=O | 20.6µM* | ? | 3.98µM* | 152.4 | 5.01µM* | 23.1µM* | 3.66µM* | 5.8µM* | 11.6µM* | 20.6µM*
Cc1ccsc1/C=N/NC(=O)c1cc(-c2ccncc2)nc2ccccc12 | ? | -2.8 | ? | -9.6 | -13.9% | 0.92µM* | -71.4% | -27.0% | 6.51µM* | -15.7%

Bioassay records as filed in PubChem.
